Bioassay records as filed in PubChem.
Only a selection was taken, and hits are over-represented in it overall.
AmpC no deterg = qHTS Inhibitors of AmpC Beta-Lactamase (assay without detergent). Potency, µM (top dose mostly 57.1 µM), for the others: at the top dose activity change, negative = inhibition, actives largely listed as inhibitors. P00811. hit rate 0.52% among 330,000. AID 485341, 2010. AmpC nitrocefin hydrolysis, absorbance 480 nm, 0.0001% Triton;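 further: potency means the concentration at half of the fitted maximal effect; plate controls were no compound for no effect and no enzyme for full effect; nearly all actives have a fitted effect of over 20% in size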
Target sequence (P00811 whole entry, looked up): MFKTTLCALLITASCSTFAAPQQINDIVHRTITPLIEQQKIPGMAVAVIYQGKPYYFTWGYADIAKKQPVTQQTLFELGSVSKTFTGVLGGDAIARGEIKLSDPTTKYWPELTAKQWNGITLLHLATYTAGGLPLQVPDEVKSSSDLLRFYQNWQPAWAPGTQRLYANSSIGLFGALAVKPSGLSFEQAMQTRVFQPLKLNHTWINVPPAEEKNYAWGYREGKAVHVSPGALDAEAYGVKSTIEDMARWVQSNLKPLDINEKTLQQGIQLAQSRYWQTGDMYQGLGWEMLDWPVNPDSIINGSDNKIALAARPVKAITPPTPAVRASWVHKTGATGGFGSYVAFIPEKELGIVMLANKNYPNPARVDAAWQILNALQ
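20 mM phosphate pH 7.0 + 0.01% (detergent screen) or 0.0001% Triton X-100; 5.3 nM AmpC reagent; cpd preinc 15 min RT; nitrocefin (800 uM stock) to start; A480 q20 s × 4 min; Activity was normalised to no-enzyme and no-compound control wells.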
SARS PLP yeast = qHTS of Yeast-based Assay for SARS-CoV PLP | Potency, µM (highest dose often 32.9 µM), for inactives: top-dose activity, positive = growth rescue, actives largely listed as activators | S. cerevisiae expressing SARS-CoV PLpro, growth rescue | hit rate 0.19% among 330,000; calls by dose curve; further: potency means the concentration at half of the fitted maximal effect; 0% is about no effect; nearly all actives have a fitted effect of over 55% in size
Shiga toxin inh = A qHTS for Small Molecule Inhibitors of Shiga Toxin. Vero cells, Shiga toxin protein synthesis inhibition reporter. inhibition, % at 38.7 µM. hit rate 9.2% among 290,000. AID 2315, 2010; in the data active means inhibition mostly above about 28%, no sharp cut-off; inactive means mostly below about 43%; further: 0% is about no effect
AmpC detergent = qHTS Inhibitors of AmpC Beta-Lactamase (assay with detergent); AmpC hydrolysis of nitrocefin, absorbance 480 nm, 0.01% Triton; hit rate 0.041% among 370,000; AID 485294, 2010; Potency, µM (series often up to 114 µM), for the others: top-dose activity change, negative = inhibition, hits mostly inhibitors; P00811;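 further: potency means the concentration at half of the fitted maximal effect; 0% = no-compound wells and -100% = no-enzyme wells; nearly all actives have a fitted effect of over 25% in size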
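AmpC (5.3 nM in the dispensed reagent) in 20 mM phosphate pH 7.0 with 0.01% (detergent screen) or 0.0001% Triton X-100 was preincubated with compounds for 15 min at room temperature. Nitrocefin was then added from an 800 uM solution, and hydrolysis was followed at 480 nm.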
AMA1 RON2 block = qHTS for Inhibitors of AMA1-RON; Towards Development of Antimalarial Drug Lead: Primary Screen; hit rate 0.2% among 360,000; AID 720542, 2013; Plasmodium falciparum AMA1 (3D7) - RON2 peptide interaction; Potency, µM (highest dose often 58.2 µM), inactives show top-dose activity change, negative = inhibition, hits mostly inhibitors; AlphaScreen AMA1-biotinylated RON2 peptide binding;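 further: potency means the concentration at half of the fitted maximal effect; 0% = vehicle wells and -100% = peptide control; nearly all actives have a fitted effect of over 45% in size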
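AMA1 (3D7) with his tag at 25 nM final met compounds first, then biotinylated RON2 peptide at 25 nM; detection used donor plus acceptor beads, 10 µg/mL apiece, read by AlphaScreen after 30 min at room temperature.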
Cycloheximide cs = Cycloheximide Counterscreen for Small Molecule Inhibitors of Shiga Toxin; AID 2314, 2010; max response, %; hit rate 12% among 300,000; cell reporter, cycloheximide protein synthesis inhibition counterscreen; in the data active means max response mostly above about 13%, no sharp cut-off; inactive means mostly below about 14%; further: read at 38.3 µM for the half of the compounds with a filed dose; 0% is about no effect
An asterisk follows results filed as active; ? = inconclusive; · = not tested or not shown; [ ] = dose if it differs, or a comment. Unless noted, the call rests on the fitted dose curve; in most records, active means well fitted curve in the direction sought with a large enough effect; inconclusive means small, poorly fitted or top-dose-only effect, or another doubt; inactive means no such curve, though single readings can be large; an effect the other way counts as inactive or inconclusive.

SMILES	AmpC no deterg	SARS PLP yeast	Shiga toxin inh	AmpC detergent	AMA1 RON2 block	Cycloheximide cs
CCOc1ccc(NCc2nnc(SCc3ccccc3Cl)n2-c2ccccc2)cc1	45.5%	-16.1%	-1.6	3.7%	26.7µM*	-5.4
CC(NC(=O)COC(=O)CCNC(=O)c1ccco1)C12CC3CC(CC(C3)C1)C2 (centres undefined)	23.7%	3.9%	19.4	?	4.0%	-2.9
Cc1ccc(-c2nc3ccccn3c2NCc2ccc3c(c2)OCO3)cc1	-25.6%	-22.1%	54.2*	-14.3%	-28.9%	45.0*
O=[n+]1c2c(n([O-])c3cc(F)c(N4CCCC4)cc31)CCC2	·	·	·	·	-21.6%	·
CCCn1nnc(NC(=O)c2ccc(F)cc2)n1	-29.7%	7.7%	56.6*	-2.6%	-0.5%	48.2*
COc1ccc(NC(=O)c2ccc(S(=O)(=O)N(C)c3ccccc3)cc2)cn1	-3.7%	-0.7%	15.6	-6.7%	-4.4%	14.6
O=C(NCCC1CCCCN1S(=O)(=O)c1cccs1)C(=O)Nc1ccc(F)cc1 (centres undefined)	-3.3%	3.8%	·	?	-8.6%	·
Cc1c(-c2ccccc2)nc(-c2ccccc2)[nH]c1=O	1.5%	5.0%	-2.7	?	-13.1%	-0.4
CC(=O)N1CCCc2cc(S(=O)(=O)Nc3ccc(C)c(F)c3)ccc21	·	·	2.2	-3.8%	·	6.6
COc1cc(CNc2ccc3[nH]c(=O)[nH]c3c2)ccc1OCc1ccc(C)cc1	?	-1.3%	117.7*	-0.6%	-14.9%	26.4*
CN(C)c1ccc(C(=O)/C=C/c2ccco2)cc1	-35.0%	-38.4%	112.4*	?	-14.4%	49.7*
Nc1ccc(Cc2ccc(N)c(O)c2)cc1O	-48.1%	-3.6%	43.5*	-10.4%	-20.7%	23.4
COc1cccc(CN2CCN(c3ccc(F)cc3)C2=O)c1	-7.1%	-0.8%	33.0	5.8%	33.4%	34.5*
c1ccc(-c2ccc3cnccc3n2)cc1	·	·	·	·	-1.6%	·
COc1ccccc1OCCSc1nc2ccccc2n1CC(O)CO (centres undefined)	42.7%	-2.2%	25.1	-11.0%	0.6%	12.9*
O=C(/C=C/c1ccco1)Oc1ccc(C(=S)N2CCOCC2)cc1	-8.3%	8.6%	41.3	-14.0%	-9.5%	34.6*
CCn1c(SCC(=O)Nc2ccc3c(c2)oc2ccccc23)nnc1-c1ccc(N)cc1	33.0%	-15.4%	39.2	0.7%	?	35.2*
O=c1[nH]c(=S)n(C2CC2)c(O)c1/C=N/Nc1cccc2ccccc12	-23.8%	-5.9%	72.4*	-1.0%	36.9%	25.2*
COc1ccc(NC(=O)c2nc(S(=O)(=O)Cc3ccc(C)cc3)ncc2Cl)cc1	·	·	·	1.3%	·	·
CCCn1nnnc1NC(=O)c1ccc2ccccc2c1	-11.9%	15.0%	-5.0	-9.0%	57.7%	5.7
O=C(NCCc1ccccc1)C1CCC(CNS(=O)(=O)c2cccc3cccnc23)CC1 (centres undefined)	17.8%	-0.3%	67.3	4.7%	-23.3%	13.0
CC(=O)N1N=C(c2ccc(Cl)cc2)OC1c1ccc(C(C)C)cc1 (centres undefined)	-4.7%	-6.7%	109.9*	?	0.4%	30.4*
COCCNC(=O)/C(C#N)=C/C(C)=C/c1ccccc1	-29.7%	-5.7%	21.7	2.2%	12.0%	10.5
CCCCNC(=O)c1ccc2c(c1)ncn2C1CCCCC1	-7.0%	4.9%	-4.2	1.4%	7.2%	11.8
O=C(NCc1cccs1)Nc1ccc2c(c1)OCO2	-6.8%	-1.6%	68.7*	-15.2%	5.5%	39.8*
CCNC(=S)N/N=C/c1cn(Cc2ccccc2F)c2ccccc12	-36.2%	30.3%	24.2	-4.2%	14.6%[2.32 µM]	16.6*
CN(C)/C=C1/C(=O)N(c2ccc([N+](=O)[O-])cc2)N=C1c1ccccc1	-42.2%	6.5%	82.7*	2.6%	·	34.2*
O=C(NC1CCCCCCC1)c1ccc(Br)o1	79.4%	-3.5%	83.5*	?	5.5%	24.9*
COc1ccc(OC)c(/C=C/C(=O)N2CCCc3ccccc32)c1	15.3%	-5.7%	54.0	?	?	17.9
